EBV gp42 block: inhibitors of Epstein-Barr virus glycoprotein 42; Q1HVG2; Fluorescence polarization binding assay, mP read-out; inhibition, % (tested at 21.74 µM); hit rate 0.42% among 220,000; AID 1085; in the data active means inhibition above about 50%
Target sequence (Q1HVG2 whole entry, looked up): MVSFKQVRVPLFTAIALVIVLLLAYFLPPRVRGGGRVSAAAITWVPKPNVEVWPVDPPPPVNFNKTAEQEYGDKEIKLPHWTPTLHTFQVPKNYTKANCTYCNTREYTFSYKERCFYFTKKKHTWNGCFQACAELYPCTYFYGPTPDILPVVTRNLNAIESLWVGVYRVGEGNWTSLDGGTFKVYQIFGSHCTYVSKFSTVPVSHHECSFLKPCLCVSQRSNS
MCL1-BIM inh: disrupts human MCL1 binding to BIM-BH3 peptide | Q07820 | GST-MCL1 / FITC-Bim-BH3 fluorescence polarization | inhibition, % at 10.9 µM | hit rate 0.68% among 320,000;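 active means inhibition above the mean inhibition of all tested compounds plus 3 SD, set per campaign, cut at about 40% in these data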;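 further: 0% = DMSO wells and 100% = unlabeled Bim-BH3 peptide control; higher means more loss of mP so more displacement of Bim peptide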
MEX-5 binding: C. elegans MEX-5 TCR-2 RNA binding activity | Q9XUB2 | hit rate 0.38% among 300,000 | activity score (negative = inhibition of binding), % at 10 µM | MEX-5/FITC-TCR2 RNA binding, fluorescence polarization; stronger effect = lower value;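 active means inhibition past about -25% in most replicates, and total fluorescence under double the plate's negative control median, limit read from the data; inconclusive means replicates evenly split on the limit, or fluorescence at least double controls; inactive means too little inhibition in most replicates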;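 further: 0% = DMSO and -100% = 5 µM competing unlabeled TCR2 RNA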
E coli Lon inh: E. coli protease La inhibition; inhibition, % at 7.94 µM; hit rate 0.42% among 360,000; purified E. coli Lon protease, fluorescence polarization; P0A9M0; in the data active means inhibition above about 13%, passing the limit was not always enough;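 further: 0% = enzyme with probe and DMSO and 100% = no enzyme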
GLD-1 RNA inh: GLD-1-TGE RNA interaction inhibition (C. elegans). AID 2280. Q17339. inhibition, % at 5.96 µM. purified GLD-1 + fluorescein TGE RNA, fluorescence polarization. hit rate 0.44% among 320,000;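 active means percent inhibition above a per-plate cutoff, the plate mean of test compounds plus 3 SD, cut at about 30% in these data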;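 further: 0% = DMSO wells with GLD-1 and probe and 100% = wells lacking GLD-1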
Bcl-xL primary: inhibitors of human Bcl-xL; GST-Bcl-xL / FITC-Bim BH3 peptide fluorescence polarization; AID 2129; hit rate 0.7% among 320,000; inhibition, % at 10.9 µM; Q07817;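 active means inhibition above the mean of all tested compounds plus 3 SD, cutoff set per campaign, cut at about 30% in these data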;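 further: 0% = DMSO wells and 100% = unlabeled Bim-BH3 peptide competitor; inhibitors lower millipolarization by displacing the labeled peptide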
Target sequence (Q07817 whole entry, looked up): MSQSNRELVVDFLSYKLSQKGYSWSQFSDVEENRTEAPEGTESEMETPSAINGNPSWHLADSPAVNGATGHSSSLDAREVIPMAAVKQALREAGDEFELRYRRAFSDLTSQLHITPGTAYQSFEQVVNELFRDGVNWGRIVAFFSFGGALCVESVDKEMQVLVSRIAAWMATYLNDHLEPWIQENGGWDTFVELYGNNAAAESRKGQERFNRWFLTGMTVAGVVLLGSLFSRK
* hit, by the source's call; ? = inconclusive; . = not tested or not shown. Hits are enriched below; roughly 1.4% of the tested compounds scored in any of these assays.

SMILES | EBV gp42 block | MCL1-BIM inh | MEX-5 binding | E coli Lon inh | GLD-1 RNA inh | Bcl-xL primary
CC12CC3CC(C)(C1)CC(Nc1nc(N4CCOCC4)nc4ccccc14)(C3)C2 | -3 | 6 | -2 | -6 | 0 | 8
O=C1/C(=C\c2cccc(O)c2O)SC(=S)N1Cc1ccccc1 | . | 16 | -1 | 1 | 5 | 16
C=CCN(c1ccc(Br)cc1C(=O)OC)S(C)(=O)=O | . | 0 | . | 4 | -5 | 47*
N#C/C(=C\c1ccc(OCc2ccc(C(=O)O)cc2)cc1)C(=O)NCc1ccccc1 | . | -15 | 3 | -2 | 11 | 1
CN(C(=O)COC(=O)c1ccc2c(=O)n3c(nc2c1)CCC3)C1CCS(=O)(=O)C1 (stereo not given) | -7 | -6 | 0 | 4 | 2 | 1
Cc1ccc(/C=C2\Sc3ccccc3C2=O)s1 | 94* | 6 | -2 | -31 | -18 | 3
c1cc(Nc2cccc3nccnc23)c2nccnc2c1 | -18 | -13 | -29* | -9 | -14 | -7
COC(=O)CCC(=O)OC1(C)C(=O)C2=CN(C3CCCC3)C(c3ccc(OC)cc3)=CC2=C(Br)C1=O (stereo not given) | 20 | 29 | -1 | 0 | 22 | 34*
COc1ccc(NC(=O)Nc2cccc3[nH]c([C@@H]4O[C@H](CO)[C@@H](O)[C@H](O)[C@H]4O)nc23)cc1OC1CCCC1 | . | . | . | -2 | . | .
CCOC(CNC(=O)Cn1nc(C)c2ccccc21)OCC | -1 | -1 | 1 | -1 | 7 | 10
C[C@@H]1CN([C@H](C)CO)S(=O)(=O)c2ccc(Br)cc2O[C@H]1CN(C)S(C)(=O)=O | . | . | . | -6 | . | .
COc1ccc(CCN2CC(C(=O)NCCc3cccnc3)CCC2=O)cc1 (stereo not given) | . | . | -3 | 1 | . | .
Cc1cccc(N(C)S(=O)(=O)c2nnc(NC(=O)c3ccco3)s2)c1 | . | 1 | -33* | -8 | 1 | 1
COc1ccccc1N1C(=O)C2C(C(=O)c3ccccc3)=NN(c3ccccc3)C2C1=O (stereo not given) | 72* | -8 | -16 | -37 | -6 | 3
CN=C1S/C(=C\c2cn(CC(=O)OC)c3ccccc23)C(=O)N1C | -10 | -2 | -28* | -15 | -17 | -2
CC(C)CNC(=O)C1(C)CCCN1C(=O)CCc1cccs1 (stereo not given) | . | . | . | 12 | . | .
CC(CCC(=O)NN)C1CCC2C3CCC4CC(O)CCC4(C)C3CCC12C (stereo not given) | . | . | . | -1 | . | .
CCCOc1ccc(N2C(=O)CC(NCCNc3ccc(S(=O)(=O)CC)cc3)C2=O)cc1 (stereo not given) | -14 | 4 | 2 | 2 | 2 | 59*
O=C(COC(=O)c1c2c(nc3ccccc13)/C(=C/c1ccco1)CC2)NC1CCCC1 | 83* | . | 0 | 3 | . | .
CCn1c(C)cc(/C=C2/NC(=O)N(c3ccccc3)C2=O)c1C | -5 | 39 | 0 | -8 | 19 | 31*
COC(=O)/C=C1/C(=O)N/C(=N\c2nc(C)cc(C)n2)N1c1ccc(OC)cc1 | -3 | 9 | -2 | 4 | 5 | 7
Clc1cc(Br)ccc1NCc1cccnc1 | . | 2 | 1 | 6 | -6 | 1
C=CCOC(=O)C1=C(C)NC(=S)C(C#N)(CC=C)C1c1ccccc1Cl (stereo not given) | -6 | -1 | 2 | 3 | 2 | 2
Cc1cc(C(=O)N/N=C2\CC(=O)CC(C)(C)C2)c2ccccc2n1 | -5 | 22 | -4 | 1 | 63* | 18
CC(C)n1c(SCC(=O)NC2CC2)nnc1-c1ccco1 | . | 10 | -1 | 5 | 5 | 6
Cc1ccc(CC(=O)N2CCN(C(=O)C3CCCO3)CC2)cc1 (stereo not given) | . | 9 | -1 | -9 | -4 | 3
O=C(COC(=O)c1ccc(Br)o1)NCCc1ccccc1 | -11 | 4 | 2 | 1 | 3 | 1
O=C(OC[C@H]1O[C@@H](OC(=O)c2cc(O)c(O)c(OC(=O)c3cc(O)c(O)c(O)c3)c2)[C@H](OC(=O)c2cc(O)c(O)c(OC(=O)c3cc(O)c(O)c(O)c3)c2)[C@@H](OC(=O)c2cc(O)c(O)c(OC(=O)c3cc(O)c(O)c(O)c3)c2)[C@@H]1OC(=O)c1cc(O)c(O)c(OC(=O)c2cc(O)c(O)c(O)c2)c1)c1cc(O)c(O)c(OC(=O)c2cc(O)c(O)c(O)c2)c1 | . | 76* | . | . | 90* | 55*
CN(c1cccc(NC(=O)c2ccc(Cl)c(S(=O)(=O)N3CCOCC3)c2)c1)S(C)(=O)=O | . | . | 1 | 1 | . | .
CCCC(C)(C)C(=O)N1CCC1(C)C(=O)Nc1cccc2ccccc12 (stereo not given) | . | . | . | -5 | . | .

Compound activity as filed in PubChem BioAssay.
